Inconclusive results are not listed.
Test: Confirmation Concentration-Response Assay for Agonists of the Thyroid Stimulating Hormone Receptor; note: reference of the scale not given here
Conditions: HEK293 TSHR-CNG cells, membrane potential dye, cAMP; measured here: parental HEK293 counter-screen max
Summary of the method: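 TSHR+CNG HEK293 cells plated 20–36 h; membrane potential dye + 100 uM RO 20-1724, 60 min RT; cpd 30 min; fluorescence em 590 nm, bottom read. Parental CNG cells counterscreen endogenous targets.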

SMILES | max response
CCOc1ccc(N(C(C)C(=O)Nc2ccc(OC)cc2)S(C)(=O)=O)cc1 (stereo not drawn) | -4.4%
Cc1ccccc1NC(=O)N1C2CCCC1CC(NC(=O)C1CC1)C2 (stereo not drawn) | 20.1%
O=C1N(c2ccccc2)C2CS(=O)(=O)CC2N1c1ccc(Cl)c(Cl)c1 (stereo not drawn) | -23.3%
COc1cc(/C=N/n2c(SC)nnc(C(C)(C)C)c2=O)ccc1O | -7.99%
COCCNC(=O)C(c1ccccc1)N(Cc1cccs1)C(=O)Cn1nnc2ccccc21 (stereo not drawn) | 6.98%
Cc1nn(-c2ccccc2)c(N2CCCC2)c1/C=N/n1cnc2scc(-c3ccccc3)c2c1=O | 16.6%
O=C1CC(c2ccco2)CC2=C1C(c1ccccc1)n1nc(C(F)(F)F)nc1N2 (stereo not drawn) | -7.22%
COc1ccc(C2Nc3ccccc3C(=O)N2Cc2ccco2)cc1COc1ccc(NC(C)=O)cc1 (stereo not drawn) | 21.9%
Cc1cc(SCNC(=O)c2ccccc2)ncn1 | -2.72%
COC(=O)C1=C(C)OC(N)=C(C#N)C1C1CCCCC1 (stereo not drawn) | 16.5%
O=C(Nc1ccc(N2CCOCC2)cc1)C1CC1 | 5.07%
COc1cc(NC(=O)c2cc(-n3cnnc3)ccc2Cl)cc(OC)c1 | -1.27%
CCn1c(=O)c(C(=O)CN2CCCc3ccccc32)c(N)n(Cc2ccccc2)c1=O | -16.6%
CCS(=O)(=O)N1CCN(C(C)CCc2ccccc2)CC1 (stereo not drawn) | -2.55%
COc1ccc(CNc2nc(SC)n[nH]2)cc1OC | 3.91%
Oc1ccccc1Cn1c(-c2ccccc2O)nc2ccccc21 | -14.6%
COc1cc2c(N3CCOCC3)cc(O)c(CC(=O)Nc3ccccc3)c2cc1OC | -10.7%
COc1cc(OC)cc(-c2nnc(SCC(=O)N(C(C)C)C(C)C)o2)c1 | 16.6%

— PubChem BioAssay AID939 (National Center for Advancing Translational Sciences (NCATS), 2007)
